Shown are actives, neighbours in structure and some others; about 2.2% of the full set was active somewhere.
LGR2 inh = inhibitors of bursicon-induced LGR2 CRE-luciferase signal, primary screen, cell-based, HEK293, CRE-luciferase reporter, bursicon stimulation | 0.35% of 380,000 active | bursicon-stimulated, 4 h | inhibition, % at 9.99 µM | Drosophila bursicon receptor LGR2 (rickets);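 active means drop in luminescence signal, shown as inhibition above about 50% in the replicate tests, limit read from the data, passing the limit was not always enough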;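 further: agonist challenge used bursicon conditioned medium at about half maximal strength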
EBV LMP1 NFkB = EBV LMP1-driven NF-kappaB luciferase reporter inhibitors, primary screen, cell-based, luminescence, single point. LMP1-induced NF-kappaB luciferase reporter cells. inhibition, % at 12.5 µM. 0.69% of 350,000 active; in the data active means inhibition above about 41%;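 further: 0% = neutral control wells and 100% = reference inhibitor control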
MITF TRPM1 inh = inhibitors of MITF-dependent TRPM1 promoter reporter, primary screen, cell-based, SK-MEL-5, single point, luciferase | inhibition, % at 12.5 µM | AID 488899, 2010 | SK-MEL-5 TRPM1 promoter luciferase, 24 h | 0.83% of 330,000 active;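 active means mean inhibition across replicates of 60% or more, whatever share of single replicates reaches that level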
EWS-Fli inh = EWS/Fli-driven NR0B1 reporter inhibitors, primary screen, A673 cells, NR0B1 luciferase, luminescence, MLPCN library | 0.67% of 350,000 active | viability-normalised | inhibition, % at 12.6 µM;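 active means mean inhibition of at least 50% after viability correction, with every replicate also passing that limit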;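 further: firefly luciferase signal divided by Alamar Blue viability fluorescence both relative to DMSO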
Shn3 inh set2 = reduction of Shn3 3'UTR firefly luciferase signal, primary screen, Schnurri-3 inhibitor project, cell-based, Clone20 osteoblasts, set 2 | inhibition, % at 12.5 µM | Clone20 osteoblast Shn3 3'UTR firefly luciferase, 24 h | 0.52% of 360,000 active;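 active means mean inhibition of at least 75% with every replicate also reaching 75%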;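 further: 0% = median of neutral control wells and 100% = pilot-screen positive control compound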
PAX8 inh HTS = inhibitors of PAX8-driven TPO luciferase reporter, primary screen, RMG-I cells, single concentration; inhibition, % at 12.6 µM; 1.2% of 360,000 active; SteadyGlo, 24 h; AID 652154, 2013;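 active means mean replicate inhibition at least 60% with every replicate also reaching 60%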;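 further: luciferase light reporting Pax8 driven TPO promoter activity; plate controls were median of neutral control wells for no effect and mitoxantrone controls for full effect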
* hit, by the source's call.

Results for CCN(CC)c1ccc(N=Cc2c(O)n(CCc3ccc(OC)c(OC)c3)c(=O)[nH]c2=O)cc1 ?
LGR2 inh: 51*; EBV LMP1 NFkB: 29; MITF TRPM1 inh: 29; Shn3 inh set2: 8; PAX8 inh HTS: -23

What do the screens show for `COc1cc(C2c3cc(O)c(OC)cc3CC3C(=O)OCC32)ccc1O` (configuration not stated)?
LGR2 inh: -3; EBV LMP1 NFkB: -2; MITF TRPM1 inh: 16; EWS-Fli inh: -8; Shn3 inh set2: -3

How did COC(=O)C1=C(c2ccc(F)cc2OCc2ccccc2)C[C@@H]2CC[C@H]1N2C(=O)NCc1ccc(C)cc1 do in these assays?
LGR2 inh: 13; EBV LMP1 NFkB: -3; MITF TRPM1 inh: -1; EWS-Fli inh: 2; Shn3 inh set2: -16; PAX8 inh HTS: 102*

How did COC(=O)C1=C(c2ccc(F)cc2OCc2ccccc2)C[C@@H]2CC[C@H]1N2C(=O)NC1Cc2ccccc2C1 do in these assays?
LGR2 inh: 12; EBV LMP1 NFkB: 1; MITF TRPM1 inh: 17; EWS-Fli inh: 10; Shn3 inh set2: 87*; PAX8 inh HTS: 89*

What do the screens show for `COc1ccc(-c2ccc3n(c2=O)C[C@H]2[C@H](CO)[C@@H](C(=O)O)[C@@H]3N2C(=O)c2ccccc2F)cc1`?
LGR2 inh: -6; EWS-Fli inh: -9

Results for COc1cc2c(cc1OC)CN(c1ccc([N+](=O)[O-])c(C(F)(F)F)c1)CC2 ?
LGR2 inh: 93*; EBV LMP1 NFkB: 8; MITF TRPM1 inh: -2; EWS-Fli inh: 1; Shn3 inh set2: 61; PAX8 inh HTS: 5

What do the screens show for `C[C@]12CCC3C(CC[C@H]4C[C@@H](O)CC[C@]34C)[C@H]1C=CC2=O` (some centres not stated)?
LGR2 inh: 6; EBV LMP1 NFkB: -1; MITF TRPM1 inh: 9; EWS-Fli inh: 1; Shn3 inh set2: -5; PAX8 inh HTS: 31

What do the screens show for `COc1cc(C2c3cc4c(c(O)c3CC3COC(=O)C32)OCO4)cc(OC)c1OC` (configuration not stated)?
LGR2 inh: 7; EBV LMP1 NFkB: -8; MITF TRPM1 inh: 41; EWS-Fli inh: 44; Shn3 inh set2: -1; PAX8 inh HTS: 88*

What do the screens show for `CCOc1ccc(-c2cc(C)[n+](CCN3CCOCC3)c(-c3ccc(OCC)cc3)c2)cc1`?
LGR2 inh: 8; EBV LMP1 NFkB: 5; MITF TRPM1 inh: 43; EWS-Fli inh: 7; Shn3 inh set2: -27; PAX8 inh HTS: 98*

How did COC1/C=C/C=C(\C)Cc2cc(O)c(Cl)c(c2)N(C)C(=O)CC(OC(=O)C(C)C)C2(C)OC2C(C)C2CC1(O)NC(=O)O2 (configuration not stated) do in these assays?
LGR2 inh: -10; EBV LMP1 NFkB: 13; MITF TRPM1 inh: 59; EWS-Fli inh: 41; Shn3 inh set2: -15; PAX8 inh HTS: 76*

Results for Cc1cc(N(CCCl)CCCl)ccc1C=NNC(=O)Cc1cc(=O)oc2cc(O)ccc12 ?
LGR2 inh: -2; EBV LMP1 NFkB: 35; MITF TRPM1 inh: 0; EWS-Fli inh: 24; Shn3 inh set2: 11; PAX8 inh HTS: 7

Results for CC1=CC(C)CC(C)OC(=O)CC(c2ccc(O)cc2)NC(=O)C(Cc2c(Br)[nH]c3ccccc23)N(C)C(=O)C(C)NC(=O)C(C)C1 (configuration not stated) ?
LGR2 inh: 82*; EBV LMP1 NFkB: -2; MITF TRPM1 inh: 81*; EWS-Fli inh: -25; Shn3 inh set2: 67; PAX8 inh HTS: 102*

How did COc1ccccc1CN1[C@H](CO)[C@@H](c2ccccc2)C12CN(C(=O)Cc1ccccc1)C2 do in these assays?
LGR2 inh: -13; EWS-Fli inh: 0; PAX8 inh HTS: 21

How did CC1(C)C[C@H]2C=C(C=O)[C@]3(C=O)C[C@]3(C)[C@H]2C1 do in these assays?
EBV LMP1 NFkB: -83; MITF TRPM1 inh: 88*; EWS-Fli inh: 28; Shn3 inh set2: 97*

How did CC=Cc1ccc2n(c1=O)C[C@H]1[C@H](CO)[C@@H](C(=O)O)[C@@H]2N1S(=O)(=O)c1ccccc1F (mixture of isomers) do in these assays?
LGR2 inh: -16; EWS-Fli inh: -13; PAX8 inh HTS: 2

How did COc1cccc(-c2sc3ccccc3c2-c2ccc(OCCN3CCOCC3)cc2)c1 do in these assays?
LGR2 inh: 5; EBV LMP1 NFkB: -1; MITF TRPM1 inh: -11; EWS-Fli inh: 15; Shn3 inh set2: 27; PAX8 inh HTS: 9

What do the screens show for `Cc1ccc(OC(=O)N(C)C[C@@H]2OCc3ccccc3-c3c(n(C)c4ccccc34)C(=O)N([C@@H](C)CO)C[C@H]2C)cc1`?
LGR2 inh: 33; EWS-Fli inh: 24; PAX8 inh HTS: 98*

How did COc1cc(C2c3cc4c(cc3CC3COC(=O)C32)OCO4)cc(OC)c1OC (configuration not stated) do in these assays?
LGR2 inh: -2; EBV LMP1 NFkB: 13; EWS-Fli inh: 57*; Shn3 inh set2: 18

What do the screens show for `CC=Cc1ccc2n(c1=O)C[C@@H]1[C@@H](CO)[C@H](C(=O)O)[C@H]2N1S(=O)(=O)c1ccccc1C` (mixture of isomers)?
LGR2 inh: 9; EWS-Fli inh: -3; PAX8 inh HTS: -6

How did O=C(Cc1ccccc1)N1C[C@@H]2[C@H](c3ccccc31)[C@@H](CO)N2Cc1ccccc1 do in these assays?
LGR2 inh: 3; EWS-Fli inh: 4; PAX8 inh HTS: 13

What do the screens show for `COc1ccc(CCn2c(O)c(C=Nc3ccc(F)cc3)c(=O)[nH]c2=O)cc1OC`?
LGR2 inh: 5; EWS-Fli inh: 1; Shn3 inh set2: -2; PAX8 inh HTS: -18

How did COC(=O)[C@@H]1[C@@H](CO)[C@@H]2Cn3c(ccc(-c4ccccc4F)c3=O)[C@H]1N2 do in these assays?
LGR2 inh: -13; EWS-Fli inh: -3; PAX8 inh HTS: 1

Results for O=C(Cc1cccnc1)N1CCCCN2[C@H](CO)[C@@H](c3ccc(/C=C/c4ccccc4)cc3)[C@@H]2C1 ?
LGR2 inh: 11; EWS-Fli inh: -2; PAX8 inh HTS: -13

Results for COC(=O)[C@@H]1[C@@H](CO)[C@@H]2Cn3c(ccc(-c4cccc(F)c4)c3=O)[C@H]1N2Cc1ccncc1 ?
LGR2 inh: -11; EWS-Fli inh: -2; PAX8 inh HTS: -6

Results for COC(=O)[C@H]1[C@H](CO)[C@H]2Cn3c(ccc(-c4ccc(F)cc4)c3=O)[C@@H]1N2C(C)=O ?
LGR2 inh: -3; EWS-Fli inh: 3; PAX8 inh HTS: -10

What do the screens show for `Cc1cc(N(CCCl)CCCl)ccc1/C=N/NC(=O)c1ccco1`?
EBV LMP1 NFkB: 53*; MITF TRPM1 inh: -21; Shn3 inh set2: -17

Assay outcomes as filed in PubChem.
